MITF TRPM1 HTS = MITF TRPM1 promoter activation in melanoma cells; SK-MEL-5 TRPM1-promoter luciferase, 24 h; % of positive control, neutral wells = 0; 300,000 tested, 0.75% active; activation, % at 12.5 µM;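 active = mean activation of at least 80% with every replicate also reaching 80%; inconclusive = mean reaches 80% but some replicate falls short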;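 also: 0% = neutral control wells and 100% = parthenolide positive control wells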
FXN GAA850 act = frataxin GAA850 promoter activation. HEK293 lucGAA850 FXN promoter luciferase reporter, 24 h; percent of 10 µM SAHA response. activation, % at 6 µM. 360,000 tested, 0.56% active. AID 540364;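 active = activation above the average of all compounds screened plus 3 SD, cutoff fixed separately per campaign, cut at about 7.5% in these data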;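 also: 0% = DMSO wells and 100% = 10 µM SAHA wells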
Wnt act = activates Wnt/beta-catenin signaling in a reporter cell assay. activator, plate reader. activation, % at 9.35 µM. 300,000 tested, 1.2% active; in the data active = activation above about 30%, passing the limit was not always enough; inconclusive = no clear call, values can overlap the other calls;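 also: 0% = neutral control wells and 100% = positive control wells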
esBAF inh = SWI/SNF esBAF complex inhibition | mouse ES cells, Bmi1-luciferase knock-in reporter, 24 h; 100% = twice the neutral-well signal | reporter increase, % at 12.5 µM | 350,000 tested, 2% active; in the data active = activation above about 40%; inconclusive = no clear call, values can overlap the other calls;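 also: 0% = median of the plate's neutral control wells and 100% = double that signal; a rise in the Bmi1 reporter signal indicates esBAF inhibition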
AHR act = human AHR activation; AHR-responsive luciferase reporter cells, luminescence; activation, % at 5 µM; 320,000 tested, 2.5% active; AID 2796; in the data active = activation above about 47%;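 also: 0% = vehicle wells and 100% = reference agonist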
Target sequence (P35869 whole entry, looked up): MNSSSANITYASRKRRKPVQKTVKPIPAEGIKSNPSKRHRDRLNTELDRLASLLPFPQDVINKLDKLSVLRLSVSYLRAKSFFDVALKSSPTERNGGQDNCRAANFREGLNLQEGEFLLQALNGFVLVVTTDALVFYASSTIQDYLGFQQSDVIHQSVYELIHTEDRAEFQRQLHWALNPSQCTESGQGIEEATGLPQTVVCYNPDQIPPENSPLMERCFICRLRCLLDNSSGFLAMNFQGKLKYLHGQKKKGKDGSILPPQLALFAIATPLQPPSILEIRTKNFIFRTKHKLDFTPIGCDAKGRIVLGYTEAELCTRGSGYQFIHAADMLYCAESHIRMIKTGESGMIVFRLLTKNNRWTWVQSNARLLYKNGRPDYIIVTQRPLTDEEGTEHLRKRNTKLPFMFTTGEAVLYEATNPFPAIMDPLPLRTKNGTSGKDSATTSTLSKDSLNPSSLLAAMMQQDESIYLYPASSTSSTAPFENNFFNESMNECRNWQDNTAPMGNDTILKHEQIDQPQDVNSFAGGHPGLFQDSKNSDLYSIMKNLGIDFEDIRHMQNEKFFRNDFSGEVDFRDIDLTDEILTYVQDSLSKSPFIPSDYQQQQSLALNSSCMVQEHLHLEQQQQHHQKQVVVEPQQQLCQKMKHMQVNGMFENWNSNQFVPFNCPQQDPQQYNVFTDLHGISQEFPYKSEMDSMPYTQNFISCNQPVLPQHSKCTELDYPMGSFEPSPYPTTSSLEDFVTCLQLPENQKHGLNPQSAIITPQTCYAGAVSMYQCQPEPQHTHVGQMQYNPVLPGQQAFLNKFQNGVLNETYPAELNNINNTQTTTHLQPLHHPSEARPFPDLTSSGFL
esBAF Ring1 qPCR = de-represses Ring1 in mouse ESCs, confirming esBAF inhibition; AID 743176; fold change at 33 µM; 550 tested, under 10 active; mouse ESC E14, Ring1 mRNA RT-qPCR fold change; shares compounds with esBAF inh;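 active = Ring1 gene expression raised more than 2-fold over untreated cells in both replicates at either tested dose; inconclusive = only one replicate above 2-fold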;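 also: Ring1 transcript normalised to actin housekeeping signal by TaqMan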
esBAF Fgf4 qPCR = represses Fgf4 in mouse ESCs, confirming esBAF inhibition; shares compounds with esBAF inh; mouse ESC E14, Fgf4 mRNA qPCR fold change; stronger effect = lower value; Fgf4 expression fold change at 33 µM; 550 tested, 4% active; AID 743177;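 active = Fgf4 expression under 0.8 fold of control in both repeat measurements at one or both tested doses; inconclusive = under 0.8 fold in just a single repeat measurement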;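 also: Fgf4 transcript normalised to actin in duplex TaqMan qPCR; cells exposed to compound for 24 h before lysis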
Bmi1 derepress = esBAF inhibition confirmed by Bmi1 de-repression. shares compounds with esBAF inh. mouse ESE14 ES cells, Bmi1 mRNA qPCR fold; stronger effect = higher value. fold change at 33 µM. 550 tested, under 10 active;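 active = Bmi1 expression fold change above 6 at either tested concentration, seen in replicate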
A549 tox SP = kills or reduces viability of A549 cells; shares compounds with esBAF inh; A549 cytotoxicity, plate reader; cell viability change % (negative = cytotoxic), % at 25 µM, hits read low; 550 tested, under 10 active; AID 743188; call rule not given here
HepG2 tox SP = kills or reduces viability of HepG2 cells. shares compounds with esBAF inh. HepG2 cytotoxicity, plate reader; stronger effect = lower value. activity change, negative = inhibition, % at 25 µM. 550 tested, 4% active. AID 743189; in the data active = activity change below about -50%
HEK293 cytotox SP = HEK293 cell cytotoxicity at single point; shares compounds with esBAF inh; plate reader; activity change, negative = inhibition, % at 25 µM, hits read low; 550 tested, 3% active; in the data active = activity change below about -38%, passing the limit was not always enough
The depositor's hits bear a star; ? = inconclusive; . = no result given. In the library only some 4.2% were active in any assay of this set; here they are far more common.

SMILES	MITF TRPM1 HTS	FXN GAA850 act	Wnt act	esBAF inh	AHR act	esBAF Ring1 qPCR	esBAF Fgf4 qPCR	Bmi1 derepress	A549 tox SP	HepG2 tox SP	HEK293 cytotox SP
CCNC(=O)C[C@H]1CC[C@@H]2[C@@H](COc3ccc(NC(=O)C4CCOCC4)cc3C(=O)N2C)O1	.	.	.	2	.	.	.	.	.	.	.
COc1cc(SC)ccc1C(=O)NCC1CCCCC1	97*	5	0	65*	0	1	0.83	1.4	-5	-17	-20
COc1ccc(/C=C/c2nc(N)nc(-c3ccccc3O)n2)cc1OC	-2	2	1	.	21	.	.	.	.	.	.
CCOc1ccc(-c2cc(C(=O)Nc3ccc4c(c3)OCCO4)c3ccccc3n2)cc1	11	-3	.	26	15	.	.	.	.	.	.
CCCCC(=O)Nc1ccc2c(c1)oc1ccccc12	?	4	21	.	6	.	.	.	.	.	.
CCCN1[C@@H]2Cn3c(cccc3=O)[C@H]1[C@@H](C(=O)NC1Cc3ccccc3C1)[C@@H]2CO	.	.	.	-1	.	.	.	.	.	.	.
Cc1ccc(-n2nnc(-c3cccnc3)n2)cc1	102*	3	22	60*	-4	1.2	1	1.5	-3	-10	16
COc1ccc(NC(=O)Nc2cccc3c2O[C@H](CN(C)C(=O)Nc2ccc(OC)cc2)[C@H](C)CN([C@@H](C)CO)C3=O)cc1	.	.	.	-2	.	.	.	.	.	.	.
CC1(C)C=Cc2cc(-c3coc4cc(O)cc(O)c4c3=O)cc(O)c2O1	35	1	23	68*	17	1.4	0.97	1.4	7	-41	-8
O=C1NCCC/C1=N/Nc1cc(F)ccc1F	57	3	-2	60*	10	0.82	0.88	1.3	-12	-55*	-21
O=C(O)C[C@H]1C[C@@H]2c3cc(NC(=O)c4cccnc4)ccc3O[C@@H]2[C@H](CO)O1	.	.	.	-3	.	.	.	.	.	.	.
O=C(Nc1ccc(F)c(Cl)c1)c1cc(C2CCCN(C(=O)C3CC3)C2)on1 (stereo unspecified)	.	2	38*	77*	.	1.4	0.98	2	-7	-5	-7
Cn1nccc1NC(=O)Nc1cccc(Cl)c1	.	0	3	.	5	.	.	.	.	.	.
Cc1ccc(S(=O)(=O)N(C)C[C@@H]2OCc3ccccc3-c3ccccc3C(=O)N([C@H](C)CO)C[C@@H]2C)cc1	.	.	.	-2	.	.	.	.	.	.	.
C[C@H](CO)N1C[C@H](C)[C@@H](CN(C)C(=O)C2CCOCC2)Oc2ncc(-c3ccccc3F)cc2C1=O	.	.	.	6	.	.	.	.	.	.	.
O=C(Nc1cccnc1)OC1CCCCC1	14	1	4	.	22	.	.	.	.	.	.
CCOC(=O)C1CCCN(C(=O)/C=C/c2ccc(Cl)cc2)C1 (stereo unspecified)	-7	1	9	.	2	.	.	.	.	.	.
C[C@@H]1CCCCO[C@@H](CN(C)C(=O)Nc2ccc3c(c2)OCO3)[C@@H](C)CN([C@H](C)CO)C(=O)c2cc(NS(=O)(=O)c3ccc(F)cc3)ccc2O1	.	.	.	1	.	.	.	.	.	.	.
CCn1cnc2cc(NCc3ccc(OC)cc3)ccc21	57	2	.	56*	16	1	?	1.2	-5	-32	-9
COCC(=O)N[C@H]1C=C[C@H](CC(=O)NCc2ccc(Cl)cc2)O[C@H]1CO	.	.	.	4	.	.	.	.	.	.	.
COc1ccc(-c2cc(C(=O)N3CCN(c4ccccc4O)CC3)c3ccccc3n2)cc1	.	0	7	64*	8	0.96	0.92	1.3	-11	-44	-27
CCC(=O)c1ccc(N2CCCCCC2)c(F)c1	54	2	.	74*	-4	1.1	1.1	1.3	-17	20	-15
CN(C)S(=O)(=O)c1ccc2c(c1)/C(=C/c1cc3c([nH]1)CCCC3)C(=O)N2	69	1	35*	59*	-3	2.2*	1.1	7.7*	-17	22	-6
CCOc1ccc(NCc2cc3cc(OC)ccc3[nH]c2=O)cc1	-7	2	6	.	1	.	.	.	.	.	.
COc1cc(C=O)c(Br)cc1OCc1ccc(C)cc1	21	7	.	81*	38	1.5	1.1	1.9	-5	3	-11
SMILES	MITF TRPM1 HTS	FXN GAA850 act	Wnt act	esBAF inh	AHR act	esBAF Ring1 qPCR	esBAF Fgf4 qPCR	Bmi1 derepress	A549 tox SP	HepG2 tox SP	HEK293 cytotox SP
C[C@@H]1CCCCO[C@H](CN(C)C(=O)Nc2ccc(C(F)(F)F)cc2)[C@@H](C)CN([C@@H](C)CO)C(=O)c2cc(NC(=O)c3ccccc3)ccc2O1	.	.	.	-1	.	.	.	.	.	.	.
COCC(=O)Nc1ccc2c(c1)[C@@H]1C[C@H](CC(=O)N3CCCCC3)O[C@@H](CO)[C@@H]1O2	.	.	.	7	.	.	.	.	.	.	.
Cn1c(SCn2nnc3ccccc3c2=O)nc2ccccc2c1=O	.	.	.	.	1	.	.	.	.	.	.
O=S(=O)(c1ccc2ccccc2c1)N1CCN(S(=O)(=O)c2c(F)cccc2F)CC1	55	1	22	80*	8	1.1	?	1.3	-10	-8	-5
CN(C)C(=O)[C@H]1[C@H](CO)[C@H]2Cn3c(ccc(/C=C/c4ccccc4)c3=O)[C@H]2N1C(=O)c1cccnc1	.	.	.	3	.	.	.	.	.	.	.
c1ccc(-c2ccc3[nH]ccc3c2)cc1	93*	4	17	59*	1	1	0.99	2.1	2	-17	8
N#CC(c1ccccc1O)N1N=C(c2ccccc2)CC1c1ccccc1 (stereo unspecified)	29	8.2*	29	58*	17	1.1	0.95	1.3	-3	7	-4
COC(=O)c1sccc1NC(=O)c1ccc(Cl)s1	-13	-3	-1	-18	20	.	.	.	.	.	.
O=C(CCc1nnc(C2(c3ccc(Cl)cc3)CCC2)o1)N1CCCC1	43	5	29	65*	2	0.9	0.94	1.3	-12	-12	-18
Cc1ccc(NC(=O)C2CC3CCC2C3)c(Br)c1 (stereo unspecified)	52	4	7	73*	.	1	1	2	-10	-18	-11
Cc1cc2oc(=O)cc(CN(C)Cc3ccccc3F)c2cc1Cl	60	2	9	64*	11	1.3	0.65*	1.5	3	-1	-2
Cc1nn(Cc2c(F)c(F)c(F)c(F)c2F)c(C)c1NC(=O)c1ccc(COc2cc(Cl)ccc2Cl)cc1	26	3	15	47*	18	1.1	1.1	1.4	-13	-5	-14
CCOC(=O)/C(=C/c1ccc(N2CCC(c3ccccc3)=N2)cc1)C(C)=O	47	-13	.	.	.	.	.	.	.	.	.
Cc1ccc(NC(=O)Cc2noc3ccccc23)cc1	.	1	.	81*	14	1.1	1	0.99	2	-34	-12
COc1cccc(/C=N/n2c(N)nc3ccccc32)c1OC	90*	1	27	73*	8	1.6	1	2.3	-4	-13	-9
C=CCNc1nc2cc(-c3ccccc3OC)sc2c(=O)n1C	.	4	10	59*	.	1.1	1	2.1	-11	-24	-5
CCC(=O)N(C)C[C@@H]1Oc2cc(-c3cncnc3)ccc2S(=O)(=O)N([C@H](C)CO)C[C@@H]1C	.	.	.	-2	.	.	.	.	.	.	.
